From PubChem
Shown are actives, neighbours in structure and some others; about 9.4% of the full set was active somewhere.
FLuc modulator: firefly luciferase modulation, counter-screen for miR-21 project. hit rate 6.9% among 360,000. AID 588342. purified FLuc, Km substrates, luminescence inhibition. Potency, µM (top dose mostly 57.5 µM), inactives show at the highest dose activity change, negative = inhibition, hits mostly inhibitors;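 note: plate controls were vehicle for no effect and reference inhibitor for full effect; nearly all actives have a fitted effect of over 55% in size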
Target sequence (P08659 whole entry, looked up): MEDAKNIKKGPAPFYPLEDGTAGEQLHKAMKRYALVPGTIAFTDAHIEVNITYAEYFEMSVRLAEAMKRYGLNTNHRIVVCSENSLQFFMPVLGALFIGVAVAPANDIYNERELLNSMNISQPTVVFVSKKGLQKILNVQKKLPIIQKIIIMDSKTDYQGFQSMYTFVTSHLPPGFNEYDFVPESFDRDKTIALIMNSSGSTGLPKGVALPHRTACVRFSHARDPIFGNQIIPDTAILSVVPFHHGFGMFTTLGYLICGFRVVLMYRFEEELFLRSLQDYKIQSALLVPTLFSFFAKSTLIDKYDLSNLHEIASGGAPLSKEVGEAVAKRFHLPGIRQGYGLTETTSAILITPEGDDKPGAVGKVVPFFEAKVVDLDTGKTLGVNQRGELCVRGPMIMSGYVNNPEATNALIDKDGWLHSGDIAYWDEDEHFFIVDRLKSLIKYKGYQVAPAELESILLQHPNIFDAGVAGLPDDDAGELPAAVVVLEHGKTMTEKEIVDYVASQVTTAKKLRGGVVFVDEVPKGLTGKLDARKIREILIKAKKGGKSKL
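Purified P. pyralis luciferase, 10 nM final, with Km-level 10 uM D-luciferin and 10 uM ATP in 50 mM Tris acetate pH 7.5, 10 mM Mg acetate, 0.01% Tween-20, 0.05% BSA; 6-point qHTS titration about 60 µM downward; luminescence read.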
ELG1 DNA repair: ELG1-dependent DNA repair inhibition. HEK293T ELG1-luciferase reporter, luminescence, 16 h; DNA damage induced by 5-fluorouridine. Potency, µM (highest dose often 46.1 µM), without a hit: at the top dose activity change, negative = inhibition, most hits filed as inhibitors. hit rate 2.3% among 330,000. AID 504467; note: % is set by controls: 0 for no effect and ±100 for the full control effect; nearly all actives have a fitted effect of over 55% in size
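Step one: seed 2,000 cells per well. Step two: pin-transfer compound or DMSO alongside 5-fluorouridine. Step three: incubate 16 hr, 37 °C, 5% CO2. Step four: add ONE-Glo, wait 30 min, read luminescence.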
SMN2 splice up: SMN2 splice variant enhancement; HEK293 SMN2-luciferase splicing reporter, luminescence, 30-36 h; Potency, µM (doses to about 46.1 µM), inactives show at the highest dose activity change, positive = activation, hits mostly activators; hit rate 2.8% among 210,000; AID 1458; note: % of control where 0% means no effect; nearly all actives have a fitted effect of over 55% in size
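HEK293 cells carry an SMN2 […]–luciferase reporter in which exon 7 inclusion puts luciferase in frame. Cells were plated 10-12 h before compound addition, then incubated 30-36 h at 37C. ONE-Glo luminescence was read; sodium butyrate at 4.5 mM final served as control.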
ELG1 genotoxic: inducers of genotoxicity in HEK293T ELG1-luciferase cells. HEK293T ELG1-luciferase reporter, luminescence, 16 h. Potency, µM (highest dose often 46 µM), for the others: top-dose activity change, positive = activation, usual class: activators. hit rate 1.3% among 330,000. AID 504466; note: % of control where 0% means no effect; nearly all actives have a fitted effect of over 60% in size
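Genotoxicity was scored as increased ELG1-luciferase reporter signal, measured by ONE-Glo luminescence (30 min, room temperature). Compound or vehicle exposure of the HEK293T reporter cells lasted 16 hr at 37°C.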
Rab9 prom act: activates the Rab9 promoter | Potency, µM (doses to about 9.22 µM), for the others: at the highest dose activation, negative = inhibition, hits mostly activators | Huh7 Rab9 promoter-luciferase reporter, luminescence, 24 h | hit rate 2.8% among 320,000; note: % of control where 0% means no effect; nearly all actives have a fitted effect of over 60% in size
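Promoter activation is measured as luciferase luminescence in Huh7 cells stably transfected with a Rab9 promoter–luciferase construct, following 24 h compound exposure at 37 °C and 10 min reagent incubation at ambient temperature.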
NPC1 promoter act: activates the NPC1 promoter; Huh7 NPC1 promoter luciferase reporter, 24 h; Potency, µM (doses to about 9.22 µM), for inactives: at the highest dose activation, actives largely listed as activators; hit rate 2.4% among 320,000; AID 485313; note: % of control where 0% means no effect; nearly all actives have a fitted effect of over 60% in size
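Quantitative HTS used a cell-based reporter: Huh7 cells stably bearing the NPC1 promoter upstream of luciferase were treated with compounds for 24 h, and promoter activation was read as luminescence.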
* = called active by the depositor; u = inconclusive; x = no result shown; [ ] = dose if it differs, or a comment. Calls come from the whole dose curve; as a rule, active = well fitted curve in the direction sought with a large enough effect; inconclusive = small, poorly fitted or top-dose-only effect, or another doubt; inactive = no such curve, though single readings can be large; an effect the other way counts as inactive or inconclusive. Potency is the fitted concentration of half-maximal effect.

SMILES	FLuc modulator	ELG1 DNA repair	SMN2 splice up	ELG1 genotoxic	Rab9 prom act	NPC1 promoter act
N[C@@H](CSC1c2ccccc2-c2ccccc21)C(=O)O	x	x	-3%[9.22 µM]	x	x	x
CCOP(=S)(OCC)SCSC(C)(C)C	x	x	-3%	x	x	x
O=C1NC(=O)C2(Cc3ccccc3N3CCOCC32)C(=O)N1c1ccccc1 (centres undefined)	0%	-13%	-7%	0%	0%	-3%
Nc1c(C(=O)NCc2ccco2)c2nc3ccccc3nc2n1CCN1CCCCC1	1%	u	9%	-11%	0%	-11%
CC(C)CNC(=O)c1c(N)n(Cc2ccco2)c2nc3ccccc3nc12	-1%	26µM*	-8%	-8%	-4%	0%
COC(=O)c1ccc(NC(=O)CSc2nc3ccc(N4C(=O)C5C6C=CC(C6)C5C4=O)cc3s2)cc1 (centres undefined)	13µM*	13µM*	-104%	-13%	-8%	-4%
[CH3][Hg][Cl]	x	x	-6%	x	x	x
CN(C)C(=O)Oc1ccc2ccccc2c1Cl	u	u	-24%	u	15%	14%
CN(C)C(Cc1ccccc1)C(=O)c1c[nH]c2ccccc12 (centres undefined)	24µM*	15%	x	0%	1%	-1%
COc1ccc(NC2=NC(C)(C)CS2)cc1	u	u	11µM*	u	u	u
O=C1NC(=O)N(Cc2ccccc2Cl)C(=O)/C1=C/c1cccs1	15µM*	u	-11%	u	-4%	-7%
CC(C)C(=O)CP(=O)(O)O	x	x	-5%[9.22 µM]	x	x	x
Cc1cnn(-c2cc(Oc3ccccc3)ncn2)c1	17µM*	u	x	1.5µM*	u	u
CCOC(=O)C1CCN(Cc2c(F)cccc2Cl)CC1	7%	12%	u	-3%	-10%	1%
O=C(Oc1ccc(Cl)cc1)N1CCOCC1	-12%	u	x	-1%	9%	-2%
O=C(COC(=O)Cc1ccccc1)Nc1ccc(SC(F)F)cc1	19µM*	6%	14%	3%	-5%	-6%
CN(C)CCCNc1c2c(nc3ccc(Cl)cc13)CCCC2	x	x	-4%[9.22 µM]	x	x	x
CC(=O)C1CCC2C3CCC4=CC(=O)CC[C@@]4(C)C3CC[C@]12C (some centres undefined)	x	x	-69%	x	x	x
CN1CCN(Cc2nc3ccccc3c(=O)[nH]2)CC1	-1%	-1%	6%	-1%	-3%	0%
CN(C)c1ccc(/C=C/C=C2/C(=O)NC(=O)N(c3ccccc3)C2=O)cc1	4.3µM*	u	x	-5%	-3%	1%
CC(=O)Nc1ccccc1C(=O)OCC(=O)c1ccc2ccccc2c1	12µM*	u	x	-11%	x	26%
C#CC1(O)CCC2C3CCC4=CC(=O)CCC4(C)C3CCC21C (centres undefined)	x	x	-11%	x	x	x
CN1CCN(c2ncnc3ccc(Br)cc23)CC1	10%	9.2µM*	-32%	-9%	5%	2%
CCC(=Nc1ccc(OC)cc1OC)c1c(O)n(C2CCCCC2)c(=O)[nH]c1=O	-4%	18µM*	-17%	2%	1%	4%
Nc1c(C(=O)NCC2CCCO2)c2nc3ccccc3nc2n1Cc1ccco1 (centres undefined)	-13%	23µM*	x	-7%	-3%	5%
SMILES	FLuc modulator	ELG1 DNA repair	SMN2 splice up	ELG1 genotoxic	Rab9 prom act	NPC1 promoter act
Cc1cc2c(cc(C(=O)N3CCC(C(=O)NC4CCCC4)CC3)n2Cc2c(F)cccc2Cl)o1	-6%	23µM*	x	-13%	-6%	-8%
CC(C)(C)c1ccc(C(=O)C2CCCN(Cc3ccon3)C2)cc1 (centres undefined)	17µM*	u	x	15%	u	u
CN(C)S(=O)(=O)c1ccc(C(=O)NNc2nc(-c3ccccc3)c3cc(Br)ccc3n2)cc1	1%	23µM*	-12%	-7%	0%	-2%
C[n+]1c(/C=C\c2ccc(O)c3ncccc23)[se]c2ccccc21	x	x	-25%[9.22 µM]	x	x	x
CCc1cc2c(=O)n(C(C)C(=O)OC3CCCCC3)cnc2s1 (centres undefined)	15µM*	u	11µM*	9.2µM*	u	u
Cc1ccc(OCCn2cccc2/C=C2/C(=O)NC(=O)N(Cc3ccco3)C2=O)cc1	-9%	u	x	4%	23%	2%
O=C(c1ccccc1)[C@H]1[C@H](c2ccccc2[N+](=O)[O-])N1C1CCCCC1 (some centres undefined)	x	x	1%[9.22 µM]	x	x	x
C/C(=N\NC(=O)c1ccccc1O)c1c(O)n(Cc2ccccc2)c(=O)[nH]c1=O	11µM*	u	x	4%	-3%	-3%
CN(C)C(=O)Oc1ccc(Cl)c2ccccc12	8%[2.3 µM]	u	9%	2%	u	4.5µM*
O=C1NC(=O)C(CCc2ccncc2)(Cc2cccc(Cl)c2Cl)C(=O)N1c1ccc(Br)cc1 (centres undefined)	1%	16µM*	1%	-5%	-29%	-25%
Nc1c(C(=O)NC2CCCC2)c2nc3ccccc3nc2n1CC1CCCO1 (centres undefined)	0%	15µM*	x	-7%	1%	1%
CC(=O)OC1=CC2=CC[C@H]3[C@H]4CCC(=O)[C@@]4(C)CC(=O)[C@]3(S)[C@]2(C)CC1	x	x	3%[9.22 µM]	x	x	x
COc1ccc(NC(=O)CCOc2cc(C)ccc2C)cc1S(=O)(=O)N1CCCCC1	x	23µM*	x	-8%	x	x
O=c1c2ccccc2[nH]c(=S)n1-c1ccc2c(c1)OCCO2	11µM*	u	x	15%	u	u
Cc1nc2cc(C(F)(F)F)ccc2n1C1CCN(Cc2nnnn2Cc2cccs2)CC1	-1%	-12%	0%	-6%	1%	-2%
COc1c(C)cc(C(=O)C2CCCN(Cc3ccccn3)C2)cc1C (centres undefined)	1%	u	x	-6%	-15%	-3%
O=C(Oc1ccc(Cl)c2ccccc12)N1CCCCC1	17µM*	u	2%	u	5%	12%
COP(=O)(OC)Oc1ccc(C(O)C(Cl)(Cl)Cl)cc1 (centres undefined)	-1%	1%	x	0%	-3%	-2%
CC(C)CON=O	x	x	-1%	x	x	x
O=C(Nc1ccc2c(c1)OCCO2)c1cccn(Cc2cccc(F)c2)c1=O	21µM*	x	x	x	x	x
C=CC(C)(C)c1c2c(c(O)c3c(=O)c4ccc(O)c(O)c4oc13)C=CC(C)(C)O2	x	x	-92%	x	x	x
